Experimental data reported in PMC5540273 (PLoS ONE, 2017).

Assays:
Conditions in all cases: concentration: 1 μM,replicates: in singlicate; n = 1
PLK2 = test system: PLK2
PLK3 = test system: PLK3
PLK4 = test system: PLK4
PRKCD = test system: PRKCD
PRKCE = test system: PRKCE
PRKCH = test system: PRKCH
PRKCI = test system: PRKCI
PRKCQ = test system: PRKCQ
PRKD1 = test system: PRKD1
PRKD2 = test system: PRKD2
PRKD3 = test system: PRKD3
PRKG1 = test system: PRKG1
PRKG2 = test system: PRKG2
PRKR = test system: T1, PRKR
T1 construct: gene EIF2AK2

PRKX = test system: PRKX
PRP4 = test system: PRP4
PYK2 = test system: T2, PYK2
T2 construct: gene PTK2B

QSK = test system: QSK
RAF1 = test system: RAF1
RET = test system: RET
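Further: KINOMEscan kinase panel screen.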

Row | Structure (SMILES) | %Inh (PLK2) [%] | %Inh (PLK3) [%] | %Inh (PLK4) [%] | %Inh (PRKCD) [%] | %Inh (PRKCE) [%] | %Inh (PRKCH) [%] | %Inh (PRKCI) [%] | %Inh (PRKCQ) [%] | %Inh (PRKD1) [%] | %Inh (PRKD2) [%] | %Inh (PRKD3) [%] | %Inh (PRKG1) [%] | %Inh (PRKG2) [%] | %Inh (PRKR) [%] | %Inh (PRKX) [%] | %Inh (PRP4) [%] | %Inh (PYK2) [%] | %Inh (QSK) [%] | %Inh (RAF1) [%] | %Inh (RET) [%]
1 | COC(=O)c1cccc(NC(=O)NC2CCN(c3ccnc(NCc4ccc(F)cc4)n3)CC2)c1 [GSK1379860] | 0 | 0 | 0 | 0 | 0 | 32 | 28 | 26 | 12 | 2 | 25 | 0 | 0 | 0 | 9 | 30 | 9 | 9 | 15 | 9
2 | CN(c1ccc2c(c1)nc(NCc1ccc(F)cc1)n2C)c1ccnc(Nc2ccc(CS(C)(=O)=O)cc2)n1.Cl [GW813244] | 3 | 21 | 73 | 11 | 100 | 0 | 18 | 0 | 0 | 24 | 7 | 9 | 0 | 0 | 0 | 0 | 39 | 0 | 96.4 | 100
3 | COc1cc2ncn(-c3cc(OCC4CCCCC4)c(C(N)=O)s3)c2cc1OC [GSK204559] | 99.3 | 99.3 | 4 | 24 | 0 | 30 | 0 | 32 | 0 | 0 | 2 | 9 | 0 | 0 | 10 | 0 | 0 | 12 | 9 | 17
4 | CCNCC(Cc1ccccc1)NC(=O)c1cc(Br)c(-c2ccnc3[nH]ccc23)s1.Cl.Cl (centres unmarked) [GSK1383280] | 30 | 47 | 92.3 | 91.7 | 94.5 | 93.1 | 26 | 74 | 77 | 73 | 73 | 99 | 99 | 22 | 95.6 | 6 | 25 | 0 | 2 | 75
5 | CCN1CCN(CCCC(=O)Nc2n[nH]c3nc(-c4ccc(O)cc4)c(Br)cc23)CC1 [SB-731579] | 0 | 0 | 0 | 64 | 70 | 19 | 2 | 0 | 1 | 0 | 0 | 3 | 6 | 0 | 0 | 0 | 0 | 50 | 17 | 23
6 | Cn1cc(-c2cccc3c(N)c(C(N)=O)nnc23)cn1 | 13 | 17 | 26 | 24 | 10 | 36 | 24 | 53 | 0 | 15 | 21 | 39 | 11 | 0 | 3 | 1 | 9 | 3 | 0 | 12
7 | CC(C(=O)NC1CCN(c2ccnc(Nc3ccc(F)cc3)n2)C1)c1ccc(Cl)cc1 (centres unmarked) [GSK1379713] | 0 | 0 | 0 | 0 | 3 | 8 | 11 | 21 | 0 | 0 | 2 | 9 | 0 | 0 | 6 | 0 |  | 0 | 0 | 0
8 | Cc1cccc(-c2nc(Nc3ccncc3)c3sccc3n2)n1 [GW869641] | 20 | 13 | 23 | 20 | 40 | 21 | 32 | 0 | 99.3 |  | 90.7 | 7 | 14 | 54 | 0 | 0 | 20 | 24 | 4 | 31
9 | C[C@@H](Oc1cc(-n2cnc3cc(-c4ccncc4)ccc32)sc1C(N)=O)c1ccccc1Cl [GSK479719] | 99.5 |  | 29 | 0 | 18 | 12 | 0 | 2 | 0 | 0 | 16 | 3 | 2 | 0 | 2 | 14 | 13 | 9 | 13 | 36
10 | O=C(NCC1CC1)c1ccc(-c2cc(C(=O)NC3CC3)ccc2F)cc1 [GW810445] | 0 | 0 | 0 | 0 | 27 | 0 | 0 | 0 | 0 | 0 | 0 | 0 | 0 | 0 | 0 | 16 | 0 | 0 | 0 | 4
11 | C[C@@H](Oc1cc(-n2cnc3cc(-c4cnn(C)c4)ccc32)sc1C(N)=O)c1ccccc1Cl [GSK580432] | 99.5 |  | 64 | 23 | 1 | 0 | 46 | 35 | 0 | 0 | 0 | 17 | 2 | 0 | 0 | 81 | 0 | 42 | 13 | 90
12 | N#Cc1cccc(C(=O)NC2CCN(c3ccnc(Nc4ccc(F)cc4)n3)C2)c1 (centres unmarked) [GSK1379708] | 0 | 0 | 0 | 0 | 0 | 0 | 23 | 0 | 0 | 0 | 0 | 1 | 0 | 0 | 14 | 29 | 3 | 0 | 2 | 18
13 | CN1CCN(CCCNc2nccc(-c3c(-c4ccc(F)cc4)nn4cc(C(N)=O)ccc34)n2)CC1 [GW622475] | 0 | 0 | 10 | 29 | 14 | 22 | 41 | 42 | 65 | 67 | 89 | 6 | 0 | 2 | 8 | 0 | 9 | 30 | 35 | 38
14 | CN1CCN(CCNc2nc3cc(Oc4ccc(NC(=O)Nc5cc(C(F)(F)F)ccc5F)cc4)ccc3[nH]2)CC1.Cl.Cl [GW768504] | 0 | 0 | 8 | 9 | 0 | 0 | 0 | 0 | 0 | 14 | 0 | 2 | 0 | 24 | 0 | 0 | 18 | 0 | 75 | 99.9
15 | Cc1ccn2nc(-c3ccc(F)cc3)c(-c3ccncc3)c2c1.Cl [GW457859] | 0 | 0 | 2 | 0 | 14 | 8 | 18 | 8 | 17 | 20 | 30 | 0 | 19 | 12 | 21 | 28 | 0 | 0 | 15 | 4
16 | O=C(Nc1cccc(C(F)(F)F)c1)c1cccc(Oc2ccc3nccn3n2)c1 | 11 | 0 | 0 | 22 | 1 | 0 | 13 | 51 | 0 | 0 | 0 | 19 | 1 | 0 | 17 | 8 | 0 | 6 | 75 | 69
17 | CN(c1ccccc1CNc1nc(Nc2ccc3c(c2)CC(=O)N3)ncc1C(F)(F)F)S(C)(=O)=O | 80 | 49 | 61 | 73 | 58 | 0 | 0 | 80 | 51 | 31 | 70 | 0 | 0 | 0 | 17 | 0 |  | 0 | 0 | 87

Row | Structure (SMILES) | %Inh (PLK2) [%] | %Inh (PLK3) [%] | %Inh (PLK4) [%] | %Inh (PRKCD) [%] | %Inh (PRKCE) [%] | %Inh (PRKCH) [%] | %Inh (PRKCI) [%] | %Inh (PRKCQ) [%] | %Inh (PRKD1) [%] | %Inh (PRKD2) [%] | %Inh (PRKD3) [%] | %Inh (PRKG1) [%] | %Inh (PRKG2) [%] | %Inh (PRKR) [%] | %Inh (PRKX) [%] | %Inh (PRP4) [%] | %Inh (PYK2) [%] | %Inh (QSK) [%] | %Inh (RAF1) [%] | %Inh (RET) [%]
18 | NC(=O)c1ccc(-c2cc3ncnc(SCC(=O)O)c3s2)cc1 | 0 | 6 | 56 | 0 | 0 | 0 | 0 | 0 | 0 | 0 | 0 | 0 | 0 | 100 | 0 | 44 |  | 0 | 3 | 0
19 | Cn1ccc2ncnc(Oc3ccc(NC(=O)Nc4cncc(C(F)(F)F)c4)c(Cl)c3)c21 | 0 | 0 | 0 | 2 | 0 | 20 | 0 | 23 | 0 | 0 | 0 | 0 | 0 | 0 | 0 | 6 | 2 | 0 | 100 | 100
20 | O=C(Nc1ccccc1)c1cccc(Oc2ccc3nccn3n2)c1 | 5 | 0 | 0 | 0 | 13 | 0 | 5 | 24 | 33 | 0 | 1 | 2 | 0 | 0 | 70 | 0 | 0 | 0 | 78 | 0
21 | CCOC(=O)N1CCC(n2cnc(-c3ccc(F)cc3)c2-c2ccnc(N)n2)CC1 [SB-219952] | 2 | 0 | 25 | 0 | 4 | 0 | 8 | 1 | 32 | 5 | 0 | 40 | 26 | 0 | 8 | 0 | 10 | 0 | 0 | 30
22 | COc1cccc(CNC(=O)NC2CCN(c3ccnc(Nc4cc(OC)c(OC)c(OC)c4)n3)C2)c1 (centres unmarked) [GSK1379765] | 0 | 0 | 43 | 0 | 17 | 12 | 31 | 37 | 0 | 3 | 0 | 3 | 0 | 0 | 33 | 48 | 0 | 0 | 21 | 19
23 | COC(=O)Nc1nc2cc(Oc3ccc(NC(=O)Nc4cc(C(F)(F)F)ccc4Cl)cc3)ccc2[nH]1.Cl [GW697465] | 0 | 0 | 0 | 0 | 11 | 7 | 0 | 6 | 0 | 1 | 9 | 2 | 0 | 0 | 15 | 43 | 24 | 9 | 89 | 100
24 | Cl.c1ccc(Oc2ccc(Nc3ccnc4cc(-c5ccc(CN6CCNCC6)o5)ccc34)cc2)nc1 [GW567142] | 0 | 0 | 16 | 0 | 0 | 0 | 20 | 0 | 24 | 3 | 19 | 0 | 0 | 0 | 20 | 13 | 0 | 0 | 0 | 20
25 | C[C@@H](Oc1cc(-n2cnc3ccc(-c4ccncc4)cc32)sc1C(N)=O)c1ccccc1Cl [GSK483724] | 99.3 |  | 0 | 8 | 29 | 33 | 40 | 33 | 0 | 0 | 27 | 0 | 0 | 0 | 33 | 23 | 0 | 0 | 11 | 22
26 | COc1cccc(OC)c1C(=O)Nc1cccc(-c2nn3ccccc3c2-c2ccnc(Nc3cccc(F)c3)n2)c1 [GSK361065] | 10 | 0 | 16 | 26 | 14 | 11 | 21 | 17 | 17 | 1 | 2 | 11 | 0 | 0 | 0 | 0 | 8 | 0 | 29 | 90.1
27 | CCn1c(-c2nonc2N)nc2cncc(Br)c21 [SB-738004] | 8 | 14 | 76 | 21 | 92.8 | 58 | 36 | 6 | 0 | 11 | 0 | 0 | 92.1 | 36 | 0 | 27 | 0 | 0 | 10 | 26
28 | Cl.Cl.NC[C@H](CC1CCCCC1)NC(=O)c1ccc(-c2ccnc3[nH]ccc23)s1 [GSK1581428] | 0 | 0 | 41 | 100 | 98.5 | 100 | 22 | 95.3 | 91.8 | 96.7 | 96.2 | 99.9 | 99.2 | 13 | 97.9 | 81 | 41 | 9 | 0 | 38
29 | O=C(Nc1n[nH]c2cc(-c3ccco3)ccc12)C1CC1 [SB-737447] | 6 | 8 | 20 | 4 | 0 | 8 | 29 | 5 | 0 | 0 | 0 | 0 | 0 | 0 | 0 | 13 | 23 | 20 | 0 | 0
30 | C[C@@H]1CNc2c(sc3ccc4nc(-c5ccncc5)ccc4c23)C(=O)N1 | 1 | 8 | 92.7 | 22 | 65 | 0 | 0 | 8 | 49 | 12 | 34 | 35 | 57 | 0 | 34 | 0 | 3 | 0 | 0 | 14
31 | CS(=O)(=O)Nc1ccc(-c2ccnc3[nH]ccc23)cc1 [GSK993273] | 0 | 0 | 21 | 42 | 64 | 49 | 26 | 57 | 0 | 0 | 0 | 77 | 77 | 41 | 42 | 64 | 20 | 17 | 12 | 22
32 | Cl.Nc1n[nH]c2cc(-c3ccccn3)ccc12 [GSK2189892] | 0 | 0 | 0 | 0 | 0 | 13 | 8 | 7 | 0 | 10 | 0 | 0 | 0 | 0 | 13 | 24 | 0 | 0 | 6 | 2
33 | Cn1ccc2ncnc(Oc3ccc(NC(=O)Nc4cccc(C(F)(F)F)c4)c(F)c3)c21 | 12 | 33 | 31 | 0 | 0 | 0 | 39 | 0 | 0 | 3 | 0 | 18 | 17 | 10 | 0 | 14 | 11 | 0 | 80 | 100
